Compound activity from PubChem BioAssay.
ANO1 block – inhibitors of mouse TMEM16A calcium-activated chloride channel. Q8BHY3. HEK293 TMEM16A/YFP iodide influx fluorescence, ionomycin. normalized B-score (activity score, 25-100; higher = stronger inhibition) at 10 µM. 1.2% of 310,000 active. AID 588511;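 active = ratio plate-corrected score three or more library SD toward inhibition, starting fluorescence score within five deviations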;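 also: score derived from kinetic fluorescence span divided by baseline fluorescence per well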
TMEM16A act – activates or potentiates the mouse TMEM16A chloride channel; Q8BHY3; HEK293 TMEM16A/YFP-H148Q/I152L, iodide quench fluorescence; hits give low values; 0.3% of 340,000 active; B-score at 10 µM;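 active = fluorescence-ratio B-score plate-corrected deviation score at least 3 library SD below zero, with starting fluorescence score within 5 deviations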;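 also: channel opened by trigger with iodide after compound preincubation; score built on the fluorescence ratio of max minus min over baseline; more negative score means more quench and so TMEM16A activation or potentiation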
CHT block – inhibits the human high affinity choline transporter; CHT-expressing cells, membrane potential dye, choline response; hits give low values; B-score at 10 µM; AID 488975; Q9GZV3; 0.86% of 310,000 active;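 active = B-score over 3 SD under the library average, and starting fluorescence ratio not unusually high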;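 also: choline stimulus applied at its EC90 after an EC20 pre-addition; B-score computed on integrated fluorescence ratio after choline addition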
CHT allo act – allosteric activators of human choline transporter CHT; Q9GZV3; CHT-expressing cells, membrane potential dye, choline EC20; hits give high values; LV-AA mutant CHT in HEK293 cells; B-score at 10 µM; 0.49% of 310,000 active; AID 488977;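 active = initial fluorescence not abnormally high and integrated response B-score, plate-corrected, over 3 SD above library mean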
TMEM16A reconf – TMEM16A (mouse) chloride channel inhibition, re-confirmation; shares compounds with ANO1 block; HEK293 TMEM16A/YFP-H148Q, iodide quench fluorescence; ionomycin added to raise cell calcium; 39% of 2,300 active; AID 652189; inhibition, % at 10 µM;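 active = mean duplicate percent inhibition, scaled so buffer wells are 0 and the reference blocker 100, over three buffer SD above buffer mean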
HEK293 Ca mobil – alters calcium mobilization in TMEM16A HEK293 cells, counter-screen; shares compounds with ANO1 block; calcium response (% of ionomycin), % at 10 µM; 2% of 2,300 active; TMEM16A/YFP HEK293, Fluo4 calcium mobilization;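 active = duplicate-averaged calcium signal over 20% of the ionomycin maximum, relative to buffer baseline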;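 also: each well's signal is peak minus trough fluorescence divided by its pre-addition baseline; 0% = buffer wells and 100% = ionomycin wells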
YFP-HEK293 quench – acts in parental YFP-HEK293 cells lacking TMEM16A, counter-screen. shares compounds with ANO1 block. iodide YFP quench, ionomycin. YFP ratio F(max-min)/F0 at 10 µM. 2,300 tested, under 10 active;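 active = yellow fluorescent protein signal ratio exceeding the buffer control mean by over 5 SD of those controls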;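 also: ratio is mean of duplicate wells from kinetic YFP trace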
ClC-1 rat inh – selectivity of TMEM16A inhibitors: inhibition of rat ClC-1 chloride channel; ratio percent, % at 10 µM; 2,300 tested, under 10 active; CHO ClC-1-YFP, iodide influx fluorescence quench; iodide control reads 0, buffer control 100; AID 652236; shares compounds with ANO1 block;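 active = duplicate-mean ratio percent above the mean of iodide-only control wells, which defines zero, plus 5 of their SD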;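 also: higher percent means stronger block of ClC-1 iodide influx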
Target sequence (P35524 whole entry, looked up): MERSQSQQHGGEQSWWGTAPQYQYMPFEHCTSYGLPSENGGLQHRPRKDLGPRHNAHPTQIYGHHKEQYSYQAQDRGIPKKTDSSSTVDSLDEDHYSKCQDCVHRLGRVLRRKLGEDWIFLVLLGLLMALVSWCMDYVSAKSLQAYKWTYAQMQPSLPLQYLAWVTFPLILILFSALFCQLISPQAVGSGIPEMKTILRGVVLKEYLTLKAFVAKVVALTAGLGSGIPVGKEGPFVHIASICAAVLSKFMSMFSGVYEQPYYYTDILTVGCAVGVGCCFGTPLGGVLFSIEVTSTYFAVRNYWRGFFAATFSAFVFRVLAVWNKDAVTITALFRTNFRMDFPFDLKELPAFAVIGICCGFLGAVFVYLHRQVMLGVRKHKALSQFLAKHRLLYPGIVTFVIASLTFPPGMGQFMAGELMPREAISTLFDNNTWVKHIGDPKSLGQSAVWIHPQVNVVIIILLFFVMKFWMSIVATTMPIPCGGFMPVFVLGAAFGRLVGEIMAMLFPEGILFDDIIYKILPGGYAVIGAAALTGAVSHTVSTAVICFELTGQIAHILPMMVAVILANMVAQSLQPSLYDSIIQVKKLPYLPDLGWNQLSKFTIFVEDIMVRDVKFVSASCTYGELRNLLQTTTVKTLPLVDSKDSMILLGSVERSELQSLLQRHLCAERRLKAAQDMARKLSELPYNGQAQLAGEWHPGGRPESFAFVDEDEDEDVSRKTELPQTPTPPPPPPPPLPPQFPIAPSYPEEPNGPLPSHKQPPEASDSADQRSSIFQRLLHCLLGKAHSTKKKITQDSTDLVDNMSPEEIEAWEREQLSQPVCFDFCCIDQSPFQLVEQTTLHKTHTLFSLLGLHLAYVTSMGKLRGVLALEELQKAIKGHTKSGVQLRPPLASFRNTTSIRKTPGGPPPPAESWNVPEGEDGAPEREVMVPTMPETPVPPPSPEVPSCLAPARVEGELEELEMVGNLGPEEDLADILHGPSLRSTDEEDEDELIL
* = called active by the depositor; i = inactive; / = no result shown. Most compounds without a hit are left out; they make up all but 2.3% or so of the library.

SMILES	ANO1 block	TMEM16A act	CHT block	CHT allo act	TMEM16A reconf	HEK293 Ca mobil	YFP-HEK293 quench	ClC-1 rat inh
CCCCCCOC(=O)CC1CC(C(C)=O)C1(C)C (stereo not given)	/	i	/	/	/	/	/	/
CCOc1ccc(Br)cc1CC(=O)O	i	i	i	i	/	/	/	/
O=C(COC(=O)CNC(=O)c1ccc(Cl)c([N+](=O)[O-])c1)NC(=O)c1ccccc1	i	i	i	i	/	/	/	/
O=C1CC2(CCN(C(=O)c3cccc(Cl)c3)CC2)Oc2ccccc21	i	i	i	i	/	/	/	/
O=C1CC2(CCN(C(=O)c3ccc(Cl)cc3)CC2)Oc2ccccc21	i	i	i	i	/	/	/	/
O=C(CCCN1C(=O)c2ccccc2C1=O)N1CCc2ccccc2C1	25*	i	i	i	i	i	-1.08	-4.0
COc1ccc2c(c1)C(=O)Cc1ccccc1O2	i	i	i	i	/	/	/	/
CC(=O)c1ccc(N2CCN(S(=O)(=O)c3ccc4c(c3)CC(C)N4C(C)=O)CC2)cc1 (stereo not given)	25*	i	i	i	25.5%*	i	-1.1	-22.0
COC(=O)c1ccc(CSc2nc(C(F)(F)F)c3c(c2C#N)CCC3)o1	100*	i	i	i	i	i	-1.13	-12.0
COc1ccc(CC2(CO)CCN(CC3=Cc4cc(Cl)ccc4OC3)CC2)cc1	25*	i	i	i	16.5%*	i	-1.03	-22.5
CC1CCN(CCCCOc2ccc([N+](=O)[O-])cc2)CC1	i	i	i	i	/	/	/	/
Cn1cnnc1SCC(=O)NCCC(c1ccccc1)c1ccccc1	i	i	i	i	/	/	/	/
CN1/C(=C\C(=O)Nc2ccc(Cl)cc2)C(C)(C)c2ccccc21	25*	i	i	i	i	i	-1.29	-10.0
Cc1nc(C)n(CC(C)C(=O)N2CCN(S(=O)(=O)c3ccccc3)CC2)n1 (stereo not given)	25*	i	i	i	i	i	-0.96	-3.0
O=C(Nc1c(Cl)ccc2nsnc12)c1ccc([N+](=O)[O-])o1	i	i	i	i	/	/	/	/
CCOC(=O)c1c(NC(=O)C(C)N2CCN(C(=O)c3ccco3)CC2)sc2c1CCCC2 (stereo not given)	25*	i	i	i	i	i	-1.17	-13.0
COc1ccc(CCNC(=O)COc2ccc3c(C)cc(=O)oc3c2)cc1OC	i	i	i	i	/	/	/	/
Nc1c(C(=O)N/N=C/c2cccnc2)oc2nc(-c3ccccc3)cc(-c3ccco3)c12	i	i	i	i	i	i	-1.12	1.0
COc1ccc(CN2CC[C@H]3C=CCc4cccc(c43)C2)cc1	/	i	/	/	/	/	/	/
N#Cc1c(-c2cccc(Br)c2)cc(-c2cccnc2)nc1N	25*	i	i	i	25.0%*	i	-0.994	-9.0
CCCCNC(=S)Nc1ccc(C(F)(F)F)cc1	100*	i	i	i	40.0%*	i	-0.9	-22.5
COc1ccc(CNC(=O)CCSc2nc(-c3ccc4c(c3)OCO4)cc(C(F)(F)F)n2)cc1	i	i	i	i	i	i	-1.03	-14.0
CCC(Sc1nc2ccncc2[nH]1)C(=O)Nc1ccc(C)c(Cl)c1 (stereo not given)	i	i	i	i	/	/	/	/
O=C(O)Cn1cc(C(=S)N2CCOCC2)c2ccccc21	25*	i	i	i	i	i	-1.37	-5.0
O=C(CCC1CCCCC1)Nc1ccccc1-c1ccccc1	100*	i	i	i	26.5%*	i	-0.789	-5.0
SMILES	ANO1 block	TMEM16A act	CHT block	CHT allo act	TMEM16A reconf	HEK293 Ca mobil	YFP-HEK293 quench	ClC-1 rat inh
CCC(C)n1c(C)nc2c(c1=O)c1nc3ccccc3nc1n2CCC1=CCCCC1 (stereo not given)	25*	i	i	i	21.5%*	i	-1.05	-7.5
Cc1ccc(C(=O)CCC(=O)OC(C)C(=O)NC2CCCCC2C)cc1 (stereo not given)	/	i	/	/	/	/	/	/
CCCCn1c(NC(=O)c2ccco2)c(S(=O)(=O)c2ccc(C)cc2)c2nc3ccccc3nc21	/	i	/	/	/	/	/	/
Cc1sc2ncn(CC(=O)OCC(=O)NC(C)(C)C)c(=O)c2c1C	i	/	i	i	i	i	-1.06	-5.0
COc1ccc(S(=O)(=O)N2CCc3ccccc32)cc1C(=O)N(CC(C)C)C1CCS(=O)(=O)C1 (stereo not given)	i	i	i	i	/	/	/	/
O=[N+]([O-])c1ccc(Cc2cncc(O)c2)cc1	i	i	i	i	/	/	/	/
Cc1ccccc1OCC(=O)OCC(=O)c1c[nH]c2ccccc12	/	i	/	/	/	/	/	/
COc1ccc(S(=O)(=O)N2CCN(c3ccc(C)cc3C)CC2)cc1OC	25*	i	i	i	25.5%*	i	-0.952	-18.0
C/C(=N\NC(=O)c1cccc(Cl)c1)C1C(=O)c2ccccc2C1=O	100*	i	i	i	i	i	-1.11	-13.5
Cc1ccc(S(=O)(=O)N2CCN(c3ncnc4sccc34)CC2)cc1	25*	i	i	i	17.0%*	i	-1.23	-13.0
CC1=C(C(=O)OCC(Br)(Br)Br)C(c2cccc([N+](=O)[O-])c2)NC(=O)N1CCCC(=O)O (stereo not given)	25*	i	i	i	i	i	-0.991	-0.5
CC(C)CN1C(=O)c2ccc(C(=O)Nc3ccncc3)cc2C1=O	25*	i	i	i	27.0%*	i	-0.994	-18.0
Cc1nnc2n(-c3ccccc3)c(=O)c3c4c(sc3n12)COC(C)(C)C4	i	i	i	i	/	/	/	/
COc1ccc(C2C(C)C(=O)C(C)C(c3ccc(OC)cc3)N2N=O)cc1 (stereo not given)	/	i	/	/	/	/	/	/
